Assays:
Test in all cases: log2 ratio of Biotin-Ahx-Ub-VS probe labelling (compound/DMSO); higher = less target engagement, active = hit call of the paper (q ≤ 0.05, log2 ratio ≤ -1)
Settings in all cases: treatment time: 3 h
[1] = compound: CCC1N(CCc2sccc12)C(=O)CCl
Outline: (§1)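 HEK293T lysate (495 µg per sample, in Tris/CHAPS/IGEPAL buffer with protease inhibitors) was exposed in triplicate to compound at 50 or 200 µM, or to DMSO, for 3 h, then to Biotin-Ahx-Ub-VS (0.5 µM final) for 1 h. The labelled DUBs were enriched on NeutrAvidin, digested with LysC and trypsin, and analysed by diaPASEF LC-MS/MS. Average base-two log ratios of compound over DMSO came from median-normalised label-free quantities by unpaired t-test. Only proteins with at least 2 unique peptides were used.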

[2] = compound: CN1c2ccccc2C(CS1(=O)=O)NC(=O)CCl
Outline: as §1

[3] = compound: Cl.ClCC(=O)N1CCc2ncncc2C1
Outline: as §1

[4] = compound: Cl.Cn1ncc2C(CCCc12)NC(=O)CCl
Outline: as §1

[5] = compound: ClCC(=O)NC1CCOc2ccccc12
Outline: as §1

[6] = compound: ClCC(=O)NC1CCCc2ccccc12
Outline: (§2)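 These values are averaged ratios of compound to vehicle, tested by unpaired t-test. HEK293T lysate (495 µg per sample) was preincubated in triplicate with compound across a concentration series or vehicle for 3 h and then with Biotin-Ahx-Ub-VS at 0.5 µM final for 1 h. Deubiquitinases carrying the probe were NeutrAvidin-enriched, digested with LysC and trypsin, and measured by diaPASEF LC-MS/MS. Ratios are expressed as log2 from global-median-normalised Spectronaut label-free quantities, and only proteins with two or more unique peptides were included.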

[7] = compound: ClCC(=O)N[C@@H]1CCCc2ccccc12
Outline: as §2

[8] = compound: ClCC(=O)N[C@H]1CCCc2ccccc12
Outline: as §2

[9] = compound: CCC1N(CCc2cc(OC)c(Cl)cc12)C(=O)CCl
Outline: as §1

[10] = compound: CCCC1N(CCc2cc(OC)c(OC)cc12)C(=O)CCl
Outline: as §1

Measured: log2 ratio of Biotin-Ahx-Ub-VS probe labelling

USP24 (UniProt Q9UPU5)
Chain of UniProt Q9UPU5 (Q9UPU5 whole entry): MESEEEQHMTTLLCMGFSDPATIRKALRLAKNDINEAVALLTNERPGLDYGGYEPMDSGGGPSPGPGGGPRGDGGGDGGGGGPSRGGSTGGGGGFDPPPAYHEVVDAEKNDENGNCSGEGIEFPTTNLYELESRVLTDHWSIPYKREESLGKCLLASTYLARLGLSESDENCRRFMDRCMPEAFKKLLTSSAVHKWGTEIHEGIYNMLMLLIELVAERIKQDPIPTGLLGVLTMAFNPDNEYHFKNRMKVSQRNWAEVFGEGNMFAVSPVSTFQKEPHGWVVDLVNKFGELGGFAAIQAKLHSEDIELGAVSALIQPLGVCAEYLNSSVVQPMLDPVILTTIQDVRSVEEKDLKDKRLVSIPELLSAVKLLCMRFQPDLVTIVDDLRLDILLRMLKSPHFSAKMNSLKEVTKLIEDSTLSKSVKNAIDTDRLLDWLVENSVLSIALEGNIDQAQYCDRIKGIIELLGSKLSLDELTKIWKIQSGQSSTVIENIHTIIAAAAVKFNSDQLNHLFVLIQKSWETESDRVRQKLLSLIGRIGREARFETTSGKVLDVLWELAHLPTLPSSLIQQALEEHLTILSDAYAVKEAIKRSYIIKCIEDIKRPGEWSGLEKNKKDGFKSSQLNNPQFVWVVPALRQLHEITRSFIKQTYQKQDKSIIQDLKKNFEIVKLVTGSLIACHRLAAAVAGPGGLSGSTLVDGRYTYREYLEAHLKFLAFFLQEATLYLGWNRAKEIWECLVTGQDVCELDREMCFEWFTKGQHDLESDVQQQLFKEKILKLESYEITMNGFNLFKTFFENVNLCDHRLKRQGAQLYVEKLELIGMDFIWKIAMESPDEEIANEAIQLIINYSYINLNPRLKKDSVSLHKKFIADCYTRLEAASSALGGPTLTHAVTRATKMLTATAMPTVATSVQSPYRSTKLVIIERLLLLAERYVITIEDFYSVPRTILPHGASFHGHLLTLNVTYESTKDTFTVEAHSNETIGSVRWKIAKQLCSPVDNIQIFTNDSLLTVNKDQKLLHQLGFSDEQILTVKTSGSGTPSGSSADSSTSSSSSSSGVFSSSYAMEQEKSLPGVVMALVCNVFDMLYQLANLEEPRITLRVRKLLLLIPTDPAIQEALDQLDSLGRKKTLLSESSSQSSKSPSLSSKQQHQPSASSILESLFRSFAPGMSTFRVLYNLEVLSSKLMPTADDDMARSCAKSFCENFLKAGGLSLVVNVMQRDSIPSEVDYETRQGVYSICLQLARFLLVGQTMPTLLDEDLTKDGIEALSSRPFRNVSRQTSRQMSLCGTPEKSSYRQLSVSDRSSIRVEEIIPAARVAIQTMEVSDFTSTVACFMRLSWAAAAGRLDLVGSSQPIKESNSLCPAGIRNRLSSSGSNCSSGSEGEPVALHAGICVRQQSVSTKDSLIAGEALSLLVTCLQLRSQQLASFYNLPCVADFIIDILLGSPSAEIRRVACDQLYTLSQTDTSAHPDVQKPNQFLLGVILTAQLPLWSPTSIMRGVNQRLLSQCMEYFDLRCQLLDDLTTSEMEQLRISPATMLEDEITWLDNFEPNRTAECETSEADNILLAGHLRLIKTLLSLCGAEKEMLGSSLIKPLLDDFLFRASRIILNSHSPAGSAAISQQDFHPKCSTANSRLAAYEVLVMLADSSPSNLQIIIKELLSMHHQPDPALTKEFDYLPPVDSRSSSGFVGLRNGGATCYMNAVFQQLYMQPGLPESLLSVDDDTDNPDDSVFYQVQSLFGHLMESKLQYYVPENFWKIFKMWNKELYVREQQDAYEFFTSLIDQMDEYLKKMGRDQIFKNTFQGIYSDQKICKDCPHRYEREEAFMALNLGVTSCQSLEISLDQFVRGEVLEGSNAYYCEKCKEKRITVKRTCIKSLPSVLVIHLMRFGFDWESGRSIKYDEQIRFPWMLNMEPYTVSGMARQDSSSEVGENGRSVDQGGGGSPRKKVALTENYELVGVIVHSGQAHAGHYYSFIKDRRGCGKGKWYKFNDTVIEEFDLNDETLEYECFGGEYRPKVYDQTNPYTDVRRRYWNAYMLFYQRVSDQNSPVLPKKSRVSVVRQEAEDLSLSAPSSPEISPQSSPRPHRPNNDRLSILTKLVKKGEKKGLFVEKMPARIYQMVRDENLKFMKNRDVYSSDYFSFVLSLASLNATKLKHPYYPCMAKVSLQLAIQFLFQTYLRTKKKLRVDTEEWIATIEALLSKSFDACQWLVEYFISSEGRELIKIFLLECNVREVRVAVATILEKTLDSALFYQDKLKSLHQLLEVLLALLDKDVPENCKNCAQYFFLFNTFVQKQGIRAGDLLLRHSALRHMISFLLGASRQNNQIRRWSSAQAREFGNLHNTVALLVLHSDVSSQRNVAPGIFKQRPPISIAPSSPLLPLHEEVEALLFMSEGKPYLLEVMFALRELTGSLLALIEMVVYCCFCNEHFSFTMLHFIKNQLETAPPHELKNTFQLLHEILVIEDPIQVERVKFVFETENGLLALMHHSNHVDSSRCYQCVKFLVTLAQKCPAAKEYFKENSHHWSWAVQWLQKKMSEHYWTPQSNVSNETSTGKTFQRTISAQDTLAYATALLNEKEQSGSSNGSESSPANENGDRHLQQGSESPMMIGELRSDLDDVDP
active: [1]; compound concentration: 200uM -1.29 | [9]; compound concentration: 200uM -1.37 | [10]; compound concentration: 200uM -1.41
inactive: [1]; compound concentration: 50uM -0.392 | [2]; compound concentration: 50uM -0.121 | [2]; compound concentration: 200uM -0.347 | [3]; compound concentration: 50uM 0.151 | [3]; compound concentration: 200uM -0.708 | [4]; compound concentration: 50uM 0.209 | [4]; compound concentration: 200uM -0.13 | [5]; compound concentration: 50uM 0.141 | [5]; compound concentration: 200uM -0.46 | [6]; compound concentration: 0.78uM -0.028 | [6]; compound concentration: 1.56uM 0.0284 | [6]; compound concentration: 3.13uM -0.0886 | [6]; compound concentration: 6.25uM -0.0483 | [6]; compound concentration: 12.5uM -0.117 | [6]; compound concentration: 25uM -0.177 | [6]; compound concentration: 50uM -0.175 | [6]; compound concentration: 100uM -0.0863 | [6]; compound concentration: 200uM -0.2 | [7]; compound concentration: 0.78uM -0.148 | [7]; compound concentration: 1.56uM -0.0805 | [7]; compound concentration: 3.13uM -0.0521 | [7]; compound concentration: 6.25uM -0.105 | [7]; compound concentration: 12.5uM -0.0644 | [7]; compound concentration: 25uM -0.126 | [7]; compound concentration: 50uM -0.193 | [7]; compound concentration: 100uM -0.134 | [7]; compound concentration: 200uM -0.343 | [8]; compound concentration: 0.78uM -0.009 | [8]; compound concentration: 1.56uM -0.013 | [8]; compound concentration: 3.13uM -0.0452 | [8]; compound concentration: 6.25uM -0.0162 | [8]; compound concentration: 12.5uM -0.088 | [8]; compound concentration: 25uM -0.093 | [8]; compound concentration: 50uM -0.0741 | [8]; compound concentration: 100uM -0.151 | [8]; compound concentration: 200uM -0.346 | [9]; compound concentration: 50uM -0.366 | [10]; compound concentration: 50uM -0.409

ALG13 (UniProt Q9NP73)
Chain of UniProt Q9NP73 (Q9NP73 whole entry): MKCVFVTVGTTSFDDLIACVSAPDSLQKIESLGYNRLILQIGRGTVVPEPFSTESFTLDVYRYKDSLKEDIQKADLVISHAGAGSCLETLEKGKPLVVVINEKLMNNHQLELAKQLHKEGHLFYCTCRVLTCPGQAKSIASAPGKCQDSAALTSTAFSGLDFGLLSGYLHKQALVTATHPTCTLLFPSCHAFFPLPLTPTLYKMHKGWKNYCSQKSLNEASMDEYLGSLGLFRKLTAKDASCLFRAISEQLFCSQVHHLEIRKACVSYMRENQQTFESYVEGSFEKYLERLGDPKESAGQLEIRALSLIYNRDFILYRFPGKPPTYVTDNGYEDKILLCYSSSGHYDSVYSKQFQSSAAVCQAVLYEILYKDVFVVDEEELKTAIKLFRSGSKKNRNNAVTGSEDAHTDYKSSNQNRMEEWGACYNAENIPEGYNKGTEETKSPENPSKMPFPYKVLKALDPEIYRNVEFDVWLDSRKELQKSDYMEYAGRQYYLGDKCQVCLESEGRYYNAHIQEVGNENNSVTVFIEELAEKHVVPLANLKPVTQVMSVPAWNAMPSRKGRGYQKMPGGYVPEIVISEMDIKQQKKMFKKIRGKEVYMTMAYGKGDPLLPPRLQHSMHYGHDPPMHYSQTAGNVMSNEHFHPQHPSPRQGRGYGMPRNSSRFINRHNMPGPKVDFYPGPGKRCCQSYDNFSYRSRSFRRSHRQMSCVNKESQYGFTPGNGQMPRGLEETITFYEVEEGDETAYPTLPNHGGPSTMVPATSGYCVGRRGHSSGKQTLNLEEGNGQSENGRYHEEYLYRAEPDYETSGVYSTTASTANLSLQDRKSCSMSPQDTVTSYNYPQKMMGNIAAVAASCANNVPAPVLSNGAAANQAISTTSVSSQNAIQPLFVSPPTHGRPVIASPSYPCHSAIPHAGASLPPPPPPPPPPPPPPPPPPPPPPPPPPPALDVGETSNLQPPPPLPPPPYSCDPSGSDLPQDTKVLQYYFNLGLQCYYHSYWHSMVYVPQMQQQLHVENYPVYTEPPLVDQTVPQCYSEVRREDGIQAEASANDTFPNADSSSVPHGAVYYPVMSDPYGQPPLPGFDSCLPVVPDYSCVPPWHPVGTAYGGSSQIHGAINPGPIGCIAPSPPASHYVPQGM
inactive: [1]; compound concentration: 50uM 0.393 | [1]; compound concentration: 200uM 0.533 | [2]; compound concentration: 50uM 0.284 | [2]; compound concentration: 200uM 0.203 | [3]; compound concentration: 50uM 0.0225 | [3]; compound concentration: 200uM 0.439 | [4]; compound concentration: 50uM 0.238 | [4]; compound concentration: 200uM -0.0439 | [5]; compound concentration: 50uM 0.11 | [5]; compound concentration: 200uM 0.324 | [6]; compound concentration: 0.78uM 0.19 | [6]; compound concentration: 1.56uM 0.107 | [6]; compound concentration: 3.13uM -0.625 | [6]; compound concentration: 6.25uM -0.155 | [6]; compound concentration: 12.5uM -0.336 | [6]; compound concentration: 25uM -0.19 | [6]; compound concentration: 50uM -0.356 | [6]; compound concentration: 100uM 0.221 | [6]; compound concentration: 200uM -0.15 | [7]; compound concentration: 0.78uM 0.187 | [7]; compound concentration: 1.56uM 0.128 | [7]; compound concentration: 3.13uM 0.146 | [7]; compound concentration: 6.25uM 0.328 | [7]; compound concentration: 12.5uM 0.0757 | [7]; compound concentration: 25uM -0.0189 | [7]; compound concentration: 50uM -0.26 | [7]; compound concentration: 100uM -0.0849 | [7]; compound concentration: 200uM 0.156 | [8]; compound concentration: 0.78uM 0.0472 | [8]; compound concentration: 1.56uM -0.48 | [8]; compound concentration: 3.13uM 0.0655 | [8]; compound concentration: 6.25uM -0.00893 | [8]; compound concentration: 12.5uM -0.0224 | [8]; compound concentration: 25uM 0.337 | [8]; compound concentration: 50uM -0.216 | [8]; compound concentration: 100uM 0.0146 | [8]; compound concentration: 200uM -0.203 | [9]; compound concentration: 50uM 0.0103 | [9]; compound concentration: 200uM 0.0355 | [10]; compound concentration: 50uM 0.0738 | [10]; compound concentration: 200uM 0.242

MINDY4 (UniProt Q4G0A6)
Chain of UniProt Q4G0A6 (Q4G0A6 whole entry): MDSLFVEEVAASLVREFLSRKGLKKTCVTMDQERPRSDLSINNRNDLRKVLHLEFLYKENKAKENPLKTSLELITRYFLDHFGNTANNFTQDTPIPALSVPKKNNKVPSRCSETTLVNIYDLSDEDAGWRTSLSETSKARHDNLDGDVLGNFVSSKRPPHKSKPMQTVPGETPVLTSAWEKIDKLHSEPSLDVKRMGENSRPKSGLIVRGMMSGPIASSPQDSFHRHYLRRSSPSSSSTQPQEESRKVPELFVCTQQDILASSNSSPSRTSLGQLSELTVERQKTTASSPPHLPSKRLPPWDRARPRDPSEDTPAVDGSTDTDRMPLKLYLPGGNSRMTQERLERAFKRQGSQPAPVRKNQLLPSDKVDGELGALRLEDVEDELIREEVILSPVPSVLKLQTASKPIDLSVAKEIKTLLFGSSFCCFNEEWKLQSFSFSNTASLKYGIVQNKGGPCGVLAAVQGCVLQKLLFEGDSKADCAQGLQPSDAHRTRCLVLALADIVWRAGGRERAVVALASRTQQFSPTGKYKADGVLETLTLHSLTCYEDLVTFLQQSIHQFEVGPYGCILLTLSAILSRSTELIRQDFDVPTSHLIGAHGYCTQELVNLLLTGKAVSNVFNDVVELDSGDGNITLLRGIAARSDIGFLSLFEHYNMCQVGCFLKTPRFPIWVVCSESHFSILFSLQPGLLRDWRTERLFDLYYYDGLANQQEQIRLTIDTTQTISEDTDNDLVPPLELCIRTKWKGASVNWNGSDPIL
active: [2]; compound concentration: 50uM -4.18 | [6]; compound concentration: 0.78uM -2.83 | [6]; compound concentration: 1.56uM -3.43 | [6]; compound concentration: 3.13uM -2.24 | [6]; compound concentration: 6.25uM -2.62 | [6]; compound concentration: 12.5uM -1.89 | [6]; compound concentration: 25uM -2.3 | [6]; compound concentration: 50uM -2.78 | [6]; compound concentration: 100uM -2.85 | [6]; compound concentration: 200uM -2.45 | [7]; compound concentration: 1.56uM -1.89 | [7]; compound concentration: 3.13uM -2.16 | [7]; compound concentration: 6.25uM -1.61 | [7]; compound concentration: 25uM -2.02 | [7]; compound concentration: 50uM -1.96 | [7]; compound concentration: 100uM -1.48 | [7]; compound concentration: 200uM -1.33 | [8]; compound concentration: 0.78uM -2.37 | [8]; compound concentration: 1.56uM -1.3 | [8]; compound concentration: 3.13uM -1.21 | [8]; compound concentration: 6.25uM -3.95 | [8]; compound concentration: 12.5uM -1.25 | [8]; compound concentration: 25uM -1.1 | [8]; compound concentration: 50uM -1.99 | [8]; compound concentration: 100uM -1.91 | [8]; compound concentration: 200uM -2.54
inactive: [1]; compound concentration: 50uM -0.62 | [1]; compound concentration: 200uM 0.797 | [2]; compound concentration: 200uM 0.688 | [3]; compound concentration: 50uM 0.73 | [3]; compound concentration: 200uM -0.108 | [4]; compound concentration: 50uM 0.308 | [4]; compound concentration: 200uM 0.136 | [5]; compound concentration: 50uM 0.825 | [5]; compound concentration: 200uM 0.522 | [7]; compound concentration: 0.78uM -0.837 | [7]; compound concentration: 12.5uM -0.893 | [9]; compound concentration: 50uM 0.0614 | [9]; compound concentration: 200uM -0.042 | [10]; compound concentration: 50uM 0.725 | [10]; compound concentration: 200uM -0.113

USP25 (UniProt Q9UHP3)
active: [1]; compound concentration: 200uM -1.92 | [3]; compound concentration: 200uM -2.93 | [9]; compound concentration: 200uM -1.2
inactive: [1]; compound concentration: 50uM 0.366 | [2]; compound concentration: 50uM -0.365 | [2]; compound concentration: 200uM -0.0888 | [3]; compound concentration: 50uM -0.861 | [4]; compound concentration: 50uM 0.177 | [4]; compound concentration: 200uM -0.552 | [5]; compound concentration: 50uM 0.145 | [5]; compound concentration: 200uM -0.0181 | [6]; compound concentration: 0.78uM -0.139 | [6]; compound concentration: 1.56uM -0.159 | [6]; compound concentration: 3.13uM -0.428 | [6]; compound concentration: 6.25uM -0.379 | [6]; compound concentration: 12.5uM -0.358 | [6]; compound concentration: 25uM -0.339 | [6]; compound concentration: 50uM -0.0397 | [6]; compound concentration: 100uM -0.3 | [6]; compound concentration: 200uM -0.848 | [7]; compound concentration: 0.78uM -0.531 | [7]; compound concentration: 1.56uM -0.227 | [7]; compound concentration: 3.13uM -0.277 | [7]; compound concentration: 6.25uM -0.312 | [7]; compound concentration: 12.5uM -0.223 | [7]; compound concentration: 25uM -0.606 | [7]; compound concentration: 50uM -0.594 | [7]; compound concentration: 100uM -0.346 | [7]; compound concentration: 200uM -0.308 | [8]; compound concentration: 0.78uM -0.226 | [8]; compound concentration: 1.56uM -0.458 | [8]; compound concentration: 3.13uM -0.0391 | [8]; compound concentration: 6.25uM -0.447 | [8]; compound concentration: 12.5uM -0.421 | [8]; compound concentration: 25uM -0.293 | [8]; compound concentration: 50uM -0.255 | [8]; compound concentration: 100uM -0.504 | [8]; compound concentration: 200uM -0.644 | [9]; compound concentration: 50uM -0.56 | [10]; compound concentration: 50uM -0.02 | [10]; compound concentration: 200uM 0.295

From the supplement of paper PMC11732987, “Enantioselective OTUD7B fragment discovery through chemoproteomics screening and high-throughput optimisation” (Communications Chemistry, 2025)
